Results filed as inconclusive are left out. Calls of active or inactive are those of the source. Unless noted, the rule behind the calls is not given here.
Tests used:
[1] = qHTS profiling of the MIPE4 collection as inhibitors of Plasmodium falciparum (3D7) proliferation (AID 743344);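 note: scaled between DMSO vehicle wells and 0.29 µM artemisinin as full inhibition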; conditions: P. falciparum 3D7 in erythrocytes, SYBR Green DNA fluorescence, 72 h; at 28.5 µM unless noted
How it was run: (§1)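 Erythrocytes infected with P. falciparum (0.3% parasitemia, 2.5% hematocrit) incubated with compounds 72 h at 37 C, 5% CO2. Lysis with saponin/Triton buffer containing SYBR Green I, overnight at room temperature in the dark; DNA fluorescence (485/535 nm) normalised to 0.29 uM artemisinin and DMSO.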

[2] = qHTS profiling of the MIPE4 collection as inhibitors of Plasmodium falciparum (DD2) proliferation (AID 743345); conditions: P. falciparum Dd2 in erythrocytes, SYBR Green DNA, 72 h; at 28.5 µM unless noted
How it was run: as §1

[3] = qHTS profiling of the MIPE4 collection as inhibitors of Plasmodium falciparum (DD2) proliferation (Rep 2) (AID 743346); conditions: P. falciparum Dd2 in erythrocytes, SYBR Green DNA, 72 h; at 28.5 µM unless noted
How it was run: as §1

[4] = High-throughput drug toxicity screening in the BPDCN cell line Gen2.2 (AID 1224824); conditions: Gen2.2 BPDCN cells; at 45.8 µM (top of the series) unless noted
How it was run: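 Readout is ATP luminescence from Gen2.2 cells after two days of drug exposure in serum-containing medium at 37 °C. Values express percent activity, with vehicle defining full signal and 9.2 uM bortezomib defining zero.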

[5] = High-throughput drug toxicity screening in the BPDCN cell line Cal-1 (AID 1224825); conditions: Cal-1 BPDCN cell viability, qHTS; at 45.8 µM (top of the series) unless noted
How it was run: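 Cal-1 cells, 500 per well in phenol-red-free RPMI with 10% FBS, exposed to compounds for 48 hours at 37C, 5% CO2. Viability read by CellTiter-Glo luminescence; percent activity normalized to DMSO (100%) and 9.2 uM bortezomib final (0%).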

[6] = qHTS assay for measurement of the activity of small molecule inhibitors on Zika virus induced Caspase-3 activity in human iPSC derived neural progenitor cells (hNPCs) (AID 1224857; active = well fitted curve in the direction sought with a large enough effect; an effect the other way counts as inactive or inconclusive; note: % of control where 0% means no effect; nearly all actives have a fitted effect of over 65% in size)
How it was run: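 hNPCs seeded 350 cells/well, cultured 16–20 h; compounds added 1 h before ZIKV (2 FFU/cell), 37 C 6 h. Caspase-Glo 3/7 luminescence after 30 min RT; % inhibition from induction scaled to uninfected (0%) and infected (100%) wells.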

[7] = qHTS assay for measurement of the activity of small molecule inhibitors on Zika virus induced Caspase-3 activity in human astrocytoma cells (AID 1224859; active = well fitted curve in the direction sought with a large enough effect; an effect the other way counts as inactive or inconclusive;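 note: plate controls were ZIKV-infected untreated cells for no effect and uninfected cells for full effect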)
How it was run: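 Luminescence read-out (Caspase-Glo 3/7, 30 min RT) of caspase activity in SNB-19 cells infected 6 h with ZIKV, 2 FFU/cell, after 1 h compound pretreatment; % inhibition from induction normalised to uninfected (0%) and infected (100%) wells.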

[8] = qHTS Screen of the MIPE 4.0 Collection Against Ewings Sarcoma (TC71) (AID 1259253; active = well fitted curve in the direction sought with a large enough effect; an effect the other way counts as inactive or inconclusive; note: nearly all actives have a fitted effect of over 40% in size; note: potency is the fitted concentration of half-maximal effect)
How it was run: (§2)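 Viability screen: 48 h incubation at 37C, 95% humidity, 5% CO2 with serially titrated compound, followed by CellTiter-Glo readout.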

[9] = qHTS Screen of the MIPE 4.0 Collection Against Ewings Sarcoma (EW8) (AID 1259255; active = well fitted curve in the direction sought with a large enough effect; an effect the other way counts as inactive or inconclusive; note: nearly all actives have a fitted effect of over 35% in size; note: potency is the fitted concentration of half-maximal effect;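 for viability: 100% = DMSO-treated cells and 0% = medium-only wells without cells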)
How it was run: as §2

[10] = qHTS profiling of the MIPE4 collection as inhibitors of Plasmodium falciparum (HB3) proliferation (AID 743347);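 note: plate controls were DMSO vehicle wells for no effect and artemisinin wells for full effect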; conditions: P. falciparum HB3 in erythrocytes, SYBR Green DNA, 72 h; at 28.5 µM unless noted
How it was run: as §1

[11] = P-glycoprotein substrates identified in KB-3-1 adenocarcinoma cell line, qHTS therapeutic library screen (AID 1346986; active = well fitted curve in the direction sought with a large enough effect; an effect the other way counts as inactive or inconclusive; note: nearly all actives have a fitted effect of over 60% in size)
How it was run: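 Compounds were tested in dose-response against KB-3-1 and KB-8-5-11 cells at 37 degree C for 72 h, and viability was measured by luminescence. AC50 values came from curve fitting with class-based activity calls.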

[12] = qHTS Screen of the MIPE 4.0 Collection Against Ewings Sarcoma (TC32) (AID 1259256; active = well fitted curve in the direction sought with a large enough effect; an effect the other way counts as inactive or inconclusive; note: nearly all actives have a fitted effect of over 45% in size; note: potency is the fitted concentration of half-maximal effect)
How it was run: as §2

[13] = Identifying Small Molecule Inhibitors of Pancreatic Cancer Stem Cells (SN12C, Spheroid) (AID 1259360; active = well fitted curve in the direction sought with a large enough effect; an effect the other way counts as inactive or inconclusive;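 note: 100% = DMSO-treated cells and 0% = wells without cells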); conditions: Potency: SN12C spheroid viability
How it was run: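 Pre-formed 14-day tumor spheroids or adherent cells dosed and incubated 48 h, 37C, 5% CO2. Viability assessed by CellTiter-Glo.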

[14] = Identifying Small Molecule Inhibitors of Pancreatic Cancer Stem Cells (A278, Adherent) (AID 1259361; active = well fitted curve in the direction sought with a large enough effect; an effect the other way counts as inactive or inconclusive;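 note: viability read after 48 h compound exposure; nearly all actives have a fitted effect of over 35% in size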;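 for viability (% of control): 100% = DMSO-treated cells and 0% = cell-free media-only wells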)
How it was run: (§3)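 Monolayer and spheroid cultures are compared. Spheroids form over 14 days in stem cell medium on hydrogel-coated low-attachment plates, then are exposed to compound for 48 h before CellTiter-Glo luminescence.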

[15] = qHTS assay to identify small molecule inhibitors of chordoma cells - UCH-2 (AID 1259356; active = well fitted curve in the direction sought with a large enough effect; an effect the other way counts as inactive or inconclusive; note: % is set by controls: 0 for no effect and ±100 for the full control effect)
[16] = qHTS profiling for inhibitors of Plasmodium falciparum (HB3) proliferation (AID 743324; active = well fitted curve in the direction sought with a large enough effect; an effect the other way counts as inactive or inconclusive;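 note: 100% = DMSO vehicle wells and 0% = artemisinin-treated control wells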); conditions: Plasmodium falciparum HB3 blood-stage proliferation; at 28.7 µM (top of the series) unless noted
How it was run: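 P. falciparum HB3 grown in erythrocytes (0.3% parasitemia, 2.5% hematocrit final) with compound for 72 h at 37 C, 5% CO2. Parasite DNA detected by SYBR Green after saponin/triton lysis overnight; normalized to 0.29 uM artemisinin and DMSO.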

[17] = Identifying Small Molecule Inhibitors of Pancreatic Cancer Stem Cells (SN12C, Adherent) (AID 1259358; active = well fitted curve in the direction sought with a large enough effect; an effect the other way counts as inactive or inconclusive;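 note: cell survival measured after 48 h of compound exposure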)
How it was run: as §3

SMILES | parasite growth, % of DMSO control [1] | parasite growth remaining, % of DMSO control (lower = more inhibition) [2] | parasite growth, % of control (lower = inhibition) [3] | cell viability, % of control (lower = more cytotoxic) [4] | viability (% of control) [5] | Potency [6] | Potency [7] | Potency [8] | Potency [9] | growth, % of control [10] | Potency [11] | Potency [12] | Potency [13] | IC50 (viability decrease) [14] | outcome [15] | remaining proliferation (% of control), lower = more inhibition [16] | Potency [17]
Cc1ccccc1-n1c(Cn2nc(-c3cccc(O)c3)c3c(N)ncnc32)nc2cccc(C)c2c1=O | 6.67% | 8.31% | 15% | 5.88% | 10.5% | inactive | inactive | 9.35 µM (active) | 16.6 µM (active) | – | – | – | – | – | – | – | –
CCCC1OC2C[C@@H]3[C@H]4CCC5=CC(=O)C=C[C@]5(C)[C@H]4C(O)C[C@]3(C)[C@]2(C(=O)CO)O1 (stereo partly specified) | 11.7% | 20.2% | 15.8% | 12.2% | 11.8% | inactive | inactive | – | 18.7 µM (active) | 5.33% | – | – | – | – | – | – | –
O=c1[nH]c(=O)n([C@H]2C[C@@H](O)[C@@H](CO)O2)cc1I | 85% | 39.2% | 77.7% | 138% | 87.5% | inactive | inactive | – | 5.26 µM (active) | 62.7% | inactive | – | – | – | – | – | –
COc1nccc(-c2c(-c3ccc(F)cc3)ncn2C2CCC(O)CC2)n1 (stereo unspecified) | 42.3% | 80% | 52.5% | 192% | 43.4% | inactive | inactive | 14.8 µM (active) | inactive | 28.5% | inactive | – | – | – | – | – | –
CCCCC[C@H](O)C=C[C@H]1[C@H](O)CC(=O)[C@H]1CCCCCCC(=O)O | 71.4% | 133% | – | 64.6% | 93.2% | inactive | inactive | – | inactive | – | – | – | – | – | – | – | –
C[C@]12C=CC(=O)C=C1CC[C@@H]1[C@@H]2[C@@H](O)C[C@@]2(C)[C@@H]1CC[C@]2(O)C(=O)CO | 84.7% | 100% | 86.4% | 87.5% | 14.3% | inactive | inactive | inactive | – | 78% | – | inactive | – | – | – | – | –
COc1cc(N2CCN(C)CC2)ccc1Nc1nc(N)c(C(=O)c2c(Cl)cccc2Cl)s1 | 20.2% | 8.77% | 14.6% | 72.5% | 49.7% | inactive | inactive | – | 16.6 µM (active) | 21.1% | – | 10.5 µM (active) | – | – | – | – | –
CC(C)n1c(C=C[C@H](O)C[C@H](O)CC(=O)O)c(-c2ccc(F)cc2)c2ccccc21 | – | – | – | 9.81% | 66.9% | inactive | inactive | – | 9.35 µM (active) | – | – | 2.35 µM (active) | inactive | 1.05 µM (active) | – | – | –
O=C(O)c1nc(=O)[nH]c(=O)[nH]1 | 88.8% [at 9.64 µM] | 106% [at 9.64 µM] | 93.6% [at 9.64 µM] | 161% [at 23.2 µM] | 99.2% [at 23.2 µM] | inactive | inactive | – | inactive | 89.9% [at 9.64 µM] | – | inactive | – | – | inactive | – | –
COc1cc(Nc2nc3ccccc3nc2NS(=O)(=O)c2ccc(NC(=O)c3ccc(C)c(OC)c3)cc2)cc(OC)c1 | 42% | 40.5% | 32.8% | 32.5% | 78.5% | inactive | inactive | 20.9 µM (active) | – | 17.6% | inactive | 18.7 µM (active) | – | – | – | – | –
NC(=O)c1ccc(N(C(N)=O)c2c(F)cccc2F)nc1-c1ccc(F)cc1F | 79.5% | 104% | 59.1% | 215% | 92.1% | inactive | inactive | – | inactive | 78.7% | inactive | inactive | inactive | inactive | – | 85.6% | inactive
O=C1CCCC(=O)C1C(=O)c1ccc(C(F)(F)F)cc1[N+](=O)[O-] | 90.1% | 103% | 114% | 124% | 101% | inactive | inactive | 23.5 µM (active) | inactive | 93.4% | – | – | – | – | – | – | –
Cc1ccc(C2=Nc3ccc(Cl)cc3OC2)cc1 | 30.3% | 94.3% | 26.5% | 73.9% | 85% | inactive | inactive | 4.69 µM (active) | 16.6 µM (active) | 55.7% | – | – | – | – | – | – | –
C[C@@H]1CCO[C@H]2Cn3cc(C(=O)NCc4ccc(F)cc4F)c(=O)c(O)c3C(=O)N12 | 55% | 53.9% | 38.3% | 58.3% | 12.5% | inactive | inactive | 13.2 µM (active) | 20.9 µM (active) | – | – | – | – | – | – | – | –
OCCn1cc(-c2ccc3c(c2)CCC3=NO)c(-c2ccncc2)n1 | 67.4% | 83.9% | 74.7% | 4.73% | 76.4% | inactive | inactive | – | inactive | 89.4% | – | – | inactive | 16.6 µM (active) | – | 73.4% | inactive
CC(C)N(CCCNC(=O)Nc1ccc(C(C)(C)C)cc1)C[C@H]1O[C@@H](n2cc(Br)c3c(N)ncnc32)[C@H](O)[C@H]1O | 5.02% | 7.13% | 9.5% | 116% | 61.2% | inactive | inactive | 18.7 µM (active) | – | 7.54% | – | 20.9 µM (active) | – | – | – | – | –
COc1ccc(CCC(=O)Nc2nc3ccc(Cl)cc3s2)cc1OC | 22.3% | – | – | 135% | 98.2% | inactive | inactive | 18.7 µM (active) | – | – | – | 13.2 µM (active) | – | – | – | – | –
CCc1cc(-c2n[nH]c(C)c2-c2ccc3c(c2)OCCO3)c(O)cc1O | 49.4% | 57.9% | 31.5% | 7.68% | 9.12% | inactive | inactive | 8.33 µM (active) | – | 39.1% | – | 4.18 µM (active) | – | – | – | 74.6% | –
